Screening data: PubChem, Sanford-Burnham Center for Chemical Genomics
VHR inh color: inhibitors of human VHR1 phosphatase (DUSP3); actives 0.7% (n = 50,000); P51452; recombinant VHR phosphatase, colorimetric substrate read-out; inhibition, % at 20 µM; in the data active = inhibition above about 60%
Target sequence (P51452 whole entry, looked up): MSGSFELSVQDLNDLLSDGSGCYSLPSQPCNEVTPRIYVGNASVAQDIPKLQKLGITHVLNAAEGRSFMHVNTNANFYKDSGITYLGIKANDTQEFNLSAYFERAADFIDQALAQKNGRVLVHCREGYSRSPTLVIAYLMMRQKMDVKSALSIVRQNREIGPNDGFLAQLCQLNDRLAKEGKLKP
* = called active by the depositor. This is one part of a sample in which hits are shown more often than they occur.

SMILES | VHR inh color
Cc1cccc(NC(=O)C2C(c3ccccc3)=C2c2ccccc2)c1C | -2
CCCC(=O)N1CCN(c2cc(N3CCC(C)CC3)c(F)cc2[N+](=O)[O-])CC1 | 3
CC1CCCCN1C(=O)Nc1ccccc1 (stereo not drawn) | -32
N#C/C(=C/c1ccc(Sc2ccccc2)o1)C(=O)Nc1ccc(F)cc1 | -13
Nc1nc(SCc2ccc(Cl)cc2)nc2sc3c(c12)CCN(Cc1ccccc1)C3 | 4
CCCC(=O)Nc1sc(C)c(C)c1C(=O)Nc1ccccc1OC | -24
COc1ccccc1N1C(=O)/C(=C/c2c(Cl)cccc2Cl)SC1=S | -33
O=C(O)c1ccc(-c2ccc(OC(F)(F)F)cc2)o1 | -5
O=c1[nH]c(=S)[nH]c2sc3c(c12)CCN(Cc1ccccc1)C3 | 51
Cc1ccc(/C=C(\C#N)c2nc(-c3cccc([N+](=O)[O-])c3)cs2)o1 | 21
C/C(CC(=O)N1CCCC1)=N\NC(=O)C(=O)Nc1ccccc1 | 47
Cc1[nH]c2ccccc2c1/C=C/c1nc2ccccc2c(=O)n1-c1cccc([N+](=O)[O-])c1 | 78*
COc1ccc(/C=C2\SC(=O)N(CCC(=O)Nc3cccc(C)c3)C2=O)cc1OC | 80*
Clc1ccc(CSc2nnnn2-c2ccccc2)cc1 | -10
CSCCC(NC(=O)/C(=C\c1cccc([N+](=O)[O-])c1)NC(=O)c1ccccc1)C(=O)O (stereo not drawn) | -35
Cc1ccc(N2CCN(C(=S)c3ccc(-c4cccc([N+](=O)[O-])c4)o3)CC2)cc1 | 91*
Nc1ncn(-c2ccc(Cl)cc2)c1C(=O)c1ccc([N+](=O)[O-])cc1 | 8
CC1CCc2c(sc(NC(=O)c3cccc(C(=O)O)c3)c2C(N)=O)C1 (stereo not drawn) | 78*
COc1ccccc1N(S(=O)(=O)c1ccccc1)S(=O)(=O)c1ccccc1 | 4
Cc1ccc(-c2ccccc2)n1-c1ccc(Cl)c(C(=O)O)c1 | 44
O=c1c2cnn(-c3ccccc3)c2nc(-c2ccccc2F)n1-c1cccc(Cl)c1 | 1
O=C(/C=C/c1ccc(-c2ccccc2[N+](=O)[O-])o1)NCc1ccccc1 | 2
O=C1NC(=S)S/C1=C\c1cc(Cl)c(OCc2ccccc2)c(Cl)c1 | -20
CCN(CC)c1ccc(Nc2nc(-c3sc(N)nc3C)cs2)cc1 | 101*
COc1ccc(S(=O)(=O)N(CC(=O)Nc2ccc(Cl)cc2Cl)c2ccc(C)cc2)cc1OC | 31
SMILES | VHR inh color
CC(C)(C)c1ccc(S(=O)(=O)N/N=C/c2ccc3c(c2)OCO3)cc1 | 111*
COc1ccc(S(=O)(=O)N(CCc2ccccc2)CC(=O)Nc2cc(OC)ccc2OC)cc1 | -32
CC1=C(C#N)c2nc(N)c(C#N)c(C)c2/C1=C\c1ccc(-c2cccc(Cl)c2)o1 | 17
CCOC(=O)c1[nH]nc2c1C(=O)N(c1ccc(Br)cc1)C2=O | 98*
Cc1ccccc1NC(=O)CC1CCCCC1 | 39
C=CCN1C(=O)NC(=O)C(=Cc2cccn2C)C1=O | -6
CC1=NN(c2ccccc2)C(=O)/C1=C\c1cccnc1 | -4
O=C(/C=C/c1ccco1)Nc1ccc(O)c(-c2nc3ccccc3o2)c1 | 18
O=C(O)CCN1C(=O)/C(=C/c2ccc(-c3ccc([N+](=O)[O-])cc3)o2)SC1=S | -6
Cc1cccc(C(=O)Nc2c(C(=O)N(C)C)cnn2-c2ccccc2)c1 | 70*
CC(=O)Nc1ccc(NC(=S)Nc2ccccc2)cc1 | 7
NC1=NC(=O)/C(=C\c2ccc(-c3ccc([N+](=O)[O-])cc3)o2)S1 | 77*
CC1=NN(C(=O)OC(C)(C)C)C(O)(c2ccncc2)C1 (stereo not drawn) | -24
COc1ccc(N2C(=O)NC(=O)C(=Cc3ccccc3OCC(=O)O)C2=O)cc1 | 3
N#CC(C#N)=Cc1ccc(-c2ccc3c(c2)COC3=O)o1 | 99
O=C(Nc1nccs1)C1(c2ccccc2)CC1(Cl)Cl (stereo not drawn) | -6
N#CC(C#N)=C1C(Cl)=C(Cl)c2ccccc21 | 66*
CCN(CC)CCCNS(=O)(=O)c1ccccc1[N+](=O)[O-] | -1
Cn1ccnc1SCC(=O)N1c2ccccc2-c2c(ssc2=S)C1(C)C | 37
Cc1cc(C)n(C(=O)c2cc([N+](=O)[O-])ccc2Cl)n1 | -2
COc1ccc(C2CC(=O)C3=C(C2)Nc2ccccc2NC3c2ccccc2Cl)cc1 (stereo not drawn) | 2
CC(C)(C)c1ccc(OCCOc2cccc(C=C3C(=O)NC(=O)NC3=O)c2)cc1 | -7
Cc1cccc(N2C(=O)NC(=O)/C(=C/c3cccn3-c3ccc([N+](=O)[O-])cc3)C2=O)c1 | -2
COc1ccccc1NC(=O)C1=C(C)NC(=S)NC1c1ccc(F)cc1 (stereo not drawn) | 40
C=CCN1C(=O)/C(=C\c2ccc(-c3cccc([N+](=O)[O-])c3)o2)C(=O)NC1=S | 20
SMILES | VHR inh color
Cc1ccc(C)c(-c2csc(N)c2C(=O)OC(C)C)c1 | 8
CN1C(=O)/C(=C2/SC(=S)N(CCC(=O)O)C2=O)c2cc(Br)ccc21 | -3
Cc1sc2ncn(/N=C/C=C3\N(C)c4ccccc4C3(C)C)c(=O)c2c1C | -12
Brc1ccc(OCCOc2cccc(/C=N/n3cnnc3)c2)cc1 | 7
Cc1ccc(OCC(=O)N/N=C/c2c(C)[nH]n(-c3ccccc3)c2=O)cc1 | -6
CCN(CC)c1ccc(NC(=O)/C=C/c2ccc(OC)c(Br)c2)cc1 | -5
Cc1cc(C)cc(-n2c(O)c(/C=C3\C=Nc4ccccc43)c(=O)[nH]c2=O)c1 | -14
O=C1NC(=O)N(c2ccc(Cl)cc2)C(=O)/C1=C\c1ccc(N2CCCC2)cc1 | 70*
COC(=O)COc1ccc(/C=C2\C(=O)NC(=O)N(c3ccc(Cl)cc3)C2=O)cc1OC | 26
C=CCc1cccc(/C=N\NC(=O)CN2CCN(Cc3ccccc3)CC2)c1O | -2
CCOC(=O)c1sc(NC(=O)c2ccc(C)c([N+](=O)[O-])c2)c(C(=O)OCC)c1C | -19
CCOc1cc(/C=N\n2cnnc2)ccc1OCCOCCOc1ccc(C)cc1 | -7
CCCCC(=O)Nc1ccc(C(=O)OCCC)cc1 | 107*
COc1ccc(/C=C2\SC(=S)N(CCC(N)=O)C2=O)cc1 | -8
Cc1cc([N+](=O)[O-])ccc1N=Cc1ccc(O)cc1O | 17
CCc1ccc(N2CC(C(=O)Nc3ccc([N+](=O)[O-])cc3)CC2=O)cc1 (stereo not drawn) | -22
COc1cccc(CN2CCN(Cc3cccn3C)CC2)c1 | 5
O=C1NC(=S)N/C1=C\c1ccc(-c2cc([N+](=O)[O-])ccc2Br)o1 | -14
COc1cc(-c2noc(-c3ccc(C)cc3)n2)cc(OC)c1OC | 6
COc1cc(OC)cc(C(=O)Nc2sc3c(c2C(N)=O)CCC(C)C3)c1 (stereo not drawn) | 25
COCCCNC(=O)c1ccc(I)cc1 | -28
CCOc1cccc(C2CC(=O)Nc3c2cc(Br)c2ccccc32)c1 (stereo not drawn) | -3
O=C1NC(=S)N(c2cccc(Br)c2)C(=O)/C1=C/c1ccc(-c2ccccc2C(=O)O)o1 | 80*
CCC(C)C(NC(=S)Nc1ccccc1)C(=O)O (stereo not drawn) | 98*
COc1ccc(-c2nnc(NC(=O)c3ccccc3C)s2)cc1OC | -47
O=[N+]([O-])c1cccc(C2Nc3ccc(Cl)cc3C3C=CCC32)c1 (stereo not drawn) | 2
CCOC(=O)c1c(N)sc(C)c1-c1ccc(CC(C)C)cc1 | 64*
COc1cc(C=Nc2ccc(Nc3ccccc3)cc2)ccc1OCc1ccccc1 | 2
